Assay results as given in PubChem BioAssay AID1159580 (chemical genetic matrix, 2015).
Hit rate of the full screen: of about 5,500 compounds, about 2,000 (36%) were called active. About 18% were inconclusive and are not listed. Cut-off read from the data, not from the text of the source: active = normalized growth mostly below about 0.91 (no sharp cut-off); inconclusive = no clear call, values can overlap the other calls; inactive = mostly above about 0.92. Some of the results follow.

Experiment: chemical genetic growth profiling, strain panel (AID 1159580);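 note: tested at 20 µM; growth read once vehicle control cultures reached saturation at 30 °C; 1 = growth at the plate median or of vehicle wells; lower values mean less growth of the strain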
Settings: S. cerevisiae deletion strains, growth OD
[1] = locus YCL061C, strain MRC1, active compounds read low
[2] = locus YDL101C, strain DUN1, active compounds read low
[3] = locus YHR030C, strain SLT2, active compounds read low
[4] = locus YJL187C, strain SWE1, active compounds read low
[5] = locus YHR079C, strain IRE1, active compounds read low
[6] = locus YJL095W, strain BCK1, active compounds read low
[7] = locus YJR066W, strain TOR1, active compounds read low
[8] = locus YLR113W, strain HOG1, active compounds read low
[9] = locus YNL183C, strain NPR1, active compounds read low
[10] = locus YOR231W, strain MKK1, active compounds read low
[11] = locus YPL256C, strain CLN2, active compounds read low

Measured: normalized growth

COC(=O)c1cc([N+](=O)[O-])ccc1NC(C)=O
inactive: locus YAL013W, strain DEP1, active compounds read low 0.986 | locus YBR229C, strain ROT2, active compounds read low 1 | [1] 0.997 | [2] 1.01 | locus YDL134C, strain PPH21, active compounds read low 1.01 | locus YDR150W, strain NUM1, active compounds read low 0.989 | locus YEL061C, strain CIN8, active compounds read low 0.989 | locus YGR078C, strain PAC10, active compounds read low 1 | locus YGR229C, strain SMI1, active compounds read low 1 | [3] 0.929 | locus YHR087W, strain rtc3, active compounds read low 1.02 | [4] 0.998 | locus YJR043C, strain POL32, active compounds read low 0.994 | locus YJR075W, strain HOC1, active compounds read low 1.03 | locus YKL190W, strain CNB1, active compounds read low 0.995 | locus YLR039C, strain RIC1, active compounds read low 1.05 | locus YLR058C, strain SHM2 (second series), active compounds read low 0.996 | locus YLR085C, strain ARP6, active compounds read low 0.977 | locus YLR262C, strain YPT6, active compounds read low 1.03 | locus YML094W, strain GIM5, active compounds read low 1.02 | locus YMR219W, strain ESC1, active compounds read low 0.999 | locus YMR263W, strain SAP30, active compounds read low 0.979 | locus YMR307W, strain GAS1, active compounds read low 0.998 | locus YNL128W, strain TEP1, active compounds read low 1.01 | locus YNL153C, strain GIM3, active compounds read low 0.986 | locus YNL298W, strain CLA4 (second series), active compounds read low 0.958 | locus YNL322C, strain KRE1, active compounds read low 1.01 | locus YNR030W, strain Alg12, active compounds read low 1 | locus YPL055C, strain LGE1, active compounds read low 0.983 | locus YPL241C, strain CIN2, active compounds read low 1.03 | locus YPR135W, strain CTF4, active compounds read low 0.992

CC(=O)Nc1ccc([N+](=O)[O-])cc1[N+](=O)[O-]
inactive: locus YBL105C, strain PKC1, active compounds read low 0.925 | locus YBR135W, strain CKS1, active compounds read low 0.911 | locus YBR136W, strain MEC1, active compounds read low 0.922 | locus YBR160W, strain CDC28, active compounds read low 0.918 | locus YDL017W, strain CDC7, active compounds read low 0.927 | locus YDL028C, strain MPS1, active compounds read low 0.924 | locus YDL108W, strain KIN28, active compounds read low 0.912 | locus YDR052C, strain DBF4, active compounds read low 0.931 | locus YDR226W, strain ADK1, active compounds read low 0.911 | locus YFL009W, strain cdc4, active compounds read low 0.899 | locus YFR003C, strain YPI1, active compounds read low 0.926 | locus YFR028C, strain CDC14, active compounds read low 0.9 | locus YIL147C, strain SLN1, active compounds read low 0.927 | locus YJL128C, strain PBS2, active compounds read low 0.878 | locus YJR016C, strain ILV3, active compounds read low 0.924 | locus YNL006W, strain LST8, active compounds read low 0.927 | locus YNL207W, strain RIO2, active compounds read low 0.909 | locus YOR329C, strain SCD5, active compounds read low 0.929 | locus YPL209C, strain IPL1, active compounds read low 0.915 | locus YPR025C, strain CCL1, active compounds read low 0.92 | locus YPR106W, strain ISR1, active compounds read low 0.926 | locus YPR111W, strain DBF20, active compounds read low 0.902 | strain NNK1, active compounds read low 0.931
active: locus YAR019C, strain CDC15, active compounds read low 0.619 | [2] 0.671 | locus YDL132W, strain cdc53, active compounds read low 0.838 | locus YDL214C, strain PRR2, active compounds read low 0.165 | locus YDR054C, strain cdc34, active compounds read low 0.625 | locus YDR477W, strain SNF1, active compounds read low 0.188 | locus YER123W, strain YCK3, active compounds read low 0.114 | locus YER133W, strain GLC7, active compounds read low 0.131 | locus YFL029C, strain CAK1, active compounds read low 0.605 | locus YFR019W, strain FAB1, active compounds read low 0.27 | locus YGR040W, strain KSS1, active compounds read low 0.206 | locus YGR052W, strain FMP48, active compounds read low 0.175 | locus YGR092W, strain DBF2, active compounds read low 0.349 | [3] 0.123 | [5] 0.388 | locus YHR082C, strain KSP1, active compounds read low 0.205 | locus YHR205W, strain SCH9, active compounds read low 0.0559 | [6] 0.174 | locus YJL157C, strain FAR1, active compounds read low 0.307 | locus YJR066W, strain TOR1 (second series), active compounds read low 0.145 | [7] 0.152 | locus YKL048C, strain ELM1, active compounds read low 0.707 | locus YKL067W, strain YNK1, active compounds read low 0.284 | locus YKL101W, strain HSL1, active compounds read low 0.534 | locus YKL193C, strain SDS22, active compounds read low 0.753 | locus YKL203C, strain TOR2, active compounds read low 0.213 | [8] 0.153 | locus YLR133W, strain CKI1, active compounds read low 0.438 | locus YLR403W, strain SFP1, active compounds read low 0.21 | locus YML070W, strain DAK1, active compounds read low 0.202 | locus YMR205C, strain PFK2 (second series), active compounds read low 0.511 | locus YMR277W, strain FCP1, active compounds read low 0.668 | locus YNL020C, strain ARK1, active compounds read low 0.558 | locus YNL161W, strain CBK1, active compounds read low 0.722 | [9] 0.105 | locus YNL222W, strain SSU72, active compounds read low 0.711 | locus YNL307C, strain MCK1 (second series), active compounds read low 0.241 | locus YOL078W, strain AVO1, active compounds read low 0.679 | locus YOL136C, strain PFK27, active compounds read low 0.227 | locus YOR061W, strain CKA2, active compounds read low 0.587 | locus YOR119C, strain RIO1, active compounds read low 0.196 | [10] 0.396 | locus YPL031C, strain PHO85, active compounds read low 0.213 | locus YPL153C, strain RAD53, active compounds read low 0.271 | locus YPL204W, strain HRR25, active compounds read low 0.276 | [11] 0.164 | strain TSCII, active compounds read low 0.587

Nc1ccc([As](=O)(O)O)cc1
inactive: locus YAL021C, strain ccr4, active compounds read low 1 | locus YAL026C, strain drs2, active compounds read low 1.02 | locus YAL030W, strain snc1, active compounds read low 1 | locus YBL061C, strain skt5, active compounds read low 1.01 | locus YBR009C, strain hhf1, active compounds read low 1.02 | locus YBR023C, strain chs3, active compounds read low 1.02 | locus YBR171W, strain sec66, active compounds read low 0.997 | locus YBR231C, strain swc5, active compounds read low 1.01 | locus YBR279W, strain paf1, active compounds read low 1 | locus YCL011C, strain gbp2, active compounds read low 1 | locus YCL016C, strain dcc1, active compounds read low 1.01 | [1] 1 | locus YCL069W, strain vba3, active compounds read low 1.01 | locus YCR088W, strain abp1, active compounds read low 1.01 | locus YDL005C, strain med2, active compounds read low 0.996 | locus YDL040C, strain nat1, active compounds read low 1.01 | locus YDR001C, strain nth1, active compounds read low 0.992 | locus YDR069C, strain doa4, active compounds read low 1.01 | locus YDR137W, strain rgp1, active compounds read low 0.994 | locus YDR159W, strain sac3, active compounds read low 1.02 | locus YDR195W, strain ref2 0.993 | locus YDR297W, strain sur2, active compounds read low 0.999 | locus YDR334W, strain swr1, active compounds read low 1.01 | locus YDR335W, strain msn5, active compounds read low 0.995 | locus YDR392W, strain spt3, active compounds read low 1.01 | locus YEL003W, strain gim4, active compounds read low 0.996 | locus YEL037C, strain rad23, active compounds read low 0.997 | locus YEL061C, strain CIN8 (second series), active compounds read low 0.997 | locus YER015W, strain faa2, active compounds read low 0.999 | locus YER016W, strain bim1, active compounds read low 1 | locus YER111C, strain swi4, active compounds read low 1 | locus YER155C, strain BEM2 (second series), active compounds read low 1.03 | locus YFR010W, strain ubp6, active compounds read low 1 | locus YGL167C, strain pmr1, active compounds read low 0.997 | locus YGL173C, strain kem1, active compounds read low 1.01 | locus YGL227W, strain vid30, active compounds read low 0.998 | locus YGL240W, strain doc1, active compounds read low 1.01 | locus YGL253W, strain hxk2, active compounds read low 1 | locus YHR013C, strain ard1, active compounds read low 1.03 | locus YHR027C, strain rpn1, active compounds read low 1 | [3] 1 | [5] 0.984 | locus YHR142W, strain chs7, active compounds read low 1.02 | locus YJL092W, strain hpr5, active compounds read low 1.01 | locus YJL095W, strain BCK1 (second series), active compounds read low 1 | [6] 0.971 | locus YJL115W, strain asf1, active compounds read low 1.01 | locus YJL129C, strain trk1, active compounds read low 1 | locus YJL154C, strain vps35, active compounds read low 1 | locus YJL164C, strain tpk1, active compounds read low 1.01 | locus YJL166W, strain qcr8, active compounds read low 0.998 | [4] 1 | [7] 0.966 | locus YKL160W, strain elf1, active compounds read low 1 | locus YKR026C, strain gcn3, active compounds read low 0.997 | locus YKR091W, strain srl3, active compounds read low 1.01 | locus YLL001W, strain dnm1, active compounds read low 1.01 | locus YLL026W, active compounds read low 1.01 | locus YLL041C, strain sdh2, active compounds read low 1.01 | locus YLR027C, strain aat2, active compounds read low 1 | [8] 0.965 | locus YLR221C, strain rsa3, active compounds read low 1.01 | locus YLR258W, strain gsy2, active compounds read low 1.01 | locus YLR262C, strain YPT6 (second series), active compounds read low 1 | locus YLR320W, strain mms22, active compounds read low 0.999 | locus YLR342W, strain FKS1, active compounds read low 1.01 | locus YLR357W, strain rsc2, active compounds read low 1.01 | locus YLR370C, strain arc18, active compounds read low 1 | locus YLR384C, strain iki3, active compounds read low 1 | locus YML120C, strain ndi1, active compounds read low 0.997 | locus YMR058W, strain fet3, active compounds read low 1 | locus YMR125W, strain sto1, active compounds read low 1 | locus YMR129W, active compounds read low 1 | locus YMR205C, strain PFK2, active compounds read low 1.04 | locus YMR231W, strain pep5, active compounds read low 1 | locus YNL071W, strain lat1, active compounds read low 1 | [9] 0.968 | locus YNL209W, strain ssb2, active compounds read low 0.999 | locus YNL248C, strain rpa49, active compounds read low 0.992 | locus YNL322C, strain KRE1 (second series), active compounds read low 1.01 | locus YNR049C, strain mso1, active compounds read low 1 | locus YOR001W, strain rrp6, active compounds read low 1 | locus YOR070C, strain gyp1, active compounds read low 1.01 | locus YOR080W, strain dia2, active compounds read low 1.01 | locus YOR083W, strain WHI5, active compounds read low 1 | locus YOR106W, strain vam3, active compounds read low 1.03 | [10] 1.01 | locus YOR265W, strain rbl2, active compounds read low 0.996 | locus YOR270C, strain vph1, active compounds read low 1.06 | locus YOR290C, strain snf2, active compounds read low 1 | locus YPL051W, strain arl3, active compounds read low 1.01 | locus YPL078C, strain atp4, active compounds read low 0.996 | locus YPL106C, strain sse1, active compounds read low 0.996 | locus YPL240C, strain hsp82, active compounds read low 1 | [11] 1.02
